These results are taken from PubChem BioAssay (EPA / NIEHS).

SMILES strings stand for the structures. Several values for one entry are separate records, joined by “and”; a condition that tells them apart may be missing. Equal entries are not always repeated. Activity calls are given as the source filed them. The calls were made as follows, unless noted: active = hit-call score of the fitted dose curve at least 0.9, where 1 is the maximum; inactive = score below 0.9.

Read-out in experiment [1]: Macrophage colony-stimulating factor (MCSF), CSF1 (gene 1435)
The experiment can be described thus: BSK_IMphg_MCSF: BioMAP Diversity Plus: IMphg Assay for Macrophage colony-stimulating factor (MCSF) Biomarker Activity (AID 2284293). As to conditions: primary human endothelial cells with macrophages. In outline:
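M-CSF was measured by ELISA in human venular endothelial cell/macrophage co-cultures dosed for 24 hours. Sulforhodamine B staining of parallel cultures assessed cytotoxicity; data fitted against DMSO baseline.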

Read-out in experiment [2]: Interleukin-10 (IL10), IL10 (gene 3586)
The experiment can be described thus: BSK_IMphg_IL10: BioMAP Diversity Plus: IMphg Assay for Interleukin-10 (IL10) Biomarker Activity (AID 2284294). As to conditions: primary human endothelial cells with macrophages. The essentials:
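IL-10 read by ELISA after 24 h chemical exposure of primary human venular endothelial cell/macrophage cocultures, with DMSO as baseline. Parallel SRB staining (560 nm) gauged overt cytotoxicity.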

Experiment [3] can be described thus: BSK_IMphg_SRB.Mphg: Macrophage Viability Assessment in the BioMAP Diversity Plus: IMphg Assay (AID 2284295). As to conditions: primary human endothelial cells with macrophages. In outline:
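Cytotoxicity read-out: parallel cultures fixed with 10% TCA, stained with 0.1% sulforhodamine B, read at 560 nm. System combines venular endothelium and macrophages; sampled 24 h post-dosing, fitted positively relative to DMSO control.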

Read-out in experiment [4]: Thrombomodulin, THBD (gene 7056)
Put plainly: BSK_LPS_Thrombomodulin: BioMAP Diversity Plus: LPS Assay for Thrombomodulin Biomarker Activity (AID 2284296). As to conditions: primary human HUVEC with PBMC. In outline:
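Thrombomodulin on the surface of LPS-activated endothelial/PBMC co-cultures was quantified by ELISA at 24 hours post-dosing, with DMSO as baseline. Parallel SRB total-protein staining flagged overt cytotoxicity.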

Read-out in the next experiment: CD69, CD69 (gene 969)
The experiment can be described thus: BSK_LPS_CD69: BioMAP Diversity Plus: LPS Assay for CD69 Biomarker Activity (AID 2284303). As to conditions: primary human HUVEC with PBMC. The essentials: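 CD69 surface levels were read by ELISA after 24 h chemical treatment of an LPS-stimulated HUVEC plus PBMC co-culture; positive-direction fit against DMSO vehicle.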

Experiment [5] can be described thus: Tanguay_ZF_120hpf_MO24: Oregon State University Tanguay Lab 24 Hour Post-fertilization zebrafish Assay for Mortality (AID 2284389). In outline: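 Embryo death at 24 hpf was recorded as present or absent in Tropical 5D zebrafish, dechorionated at 4 hpf and dosed statically from 6 hpf (28C, 0.64% DMSO); 5 uM trimethyltin chloride served as positive control.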
Experiment [6] can be described thus: Tanguay_ZF_120hpf_CRAN: Oregon State University Tanguay Lab 120 Hour Post-fertilization zebrafish Assay for Craniofacial Malformation (AID 2284397). The essentials:
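Scoring of craniofacial malformation as a binary endpoint was done at 120 hpf by brightfield microscopy and was not done in dead embryos. Exposure was static, starting at 6 hpf, in dechorionated wild-type embryos held singly at 28C with 0.64% DMSO final.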

The nature of experiment [7]: Tanguay_ZF_120hpf_MORT: Oregon State University Tanguay Lab 120 Hour Post-fertilization zebrafish Assay for Mortality (AID 2284399). The essentials: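 Mortality, recorded present/absent via brightfield imaging at 24 and 120 hpf, in 5D zebrafish embryos exposed statically from 6 hpf after pronase chorion removal. Exposure at 28C, 0.64% DMSO vehicle, DMSO baseline.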
Experiment [8] in a line: Tanguay_ZF_120hpf_EDEM: Oregon State University Tanguay Lab 120 Hour Post-fertilization zebrafish Assay for Edema Malformation (AID 2284400). In outline: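 Edema recorded as a binary endpoint under brightfield at 120 hpf, excluding embryos that died. Exposure was static, sealed, 28C, from 6 hpf in dechorionated wild-type larvae, final DMSO 0.64%, DMSO as baseline.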
The nature of experiment [9]: Tanguay_ZF_120hpf_TCHR: Oregon State University Tanguay Lab 120 Hour Post-fertilization zebrafish Assay for Touch Responsive (AID 2284403). In outline: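 Binary touch-response calls are made at 120 hpf in 5D wild-type zebrafish larvae. These larvae were dechorionated with pronase and exposed singly from 6 hpf in sealed, dark plates at 28 °C with 0.64% DMSO final; dead embryos are excluded.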

Experiment [10] can be described thus: Tanguay_ZF_120hpf_ANY: Oregon State University Tanguay Lab 120 Hour Post-fertilization zebrafish Assay for Any Mortality and Malformation (AID 2284404). The essentials:
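Dechorionated Tropical 5D wild-type embryos, one per well from 6 hpf, static exposure in sealed, dark plates at 28C until 120 hpf, 0.64% DMSO final. Brightfield scoring of mortality and malformations as binary presence/absence, pooling 13 morphology endpoints.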

The test system of the next experiment is TTR (gene 7276). The experiment can be described thus: CCTE_GLTED_hTTR_0.5uM: CCTE's human Transthyretin (hTTR) Inhibition Assay, with 0.5uM TTR, Great Lakes Toxicology and Ecology Division (GLTED) Lab (AID 2284320). In outline: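 Probe (ANSA) displacement from 0.5 uM human transthyretin was followed by fluorescence (ex 380, em 475) after a 2 h incubation with chemical. Activity was scored as signal loss and fitted positively relative to DMSO.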

Another experiment relates to IYD (gene 389434). Put plainly: CCTE_GLTED_hIYD: CCTE's human Iodotyrosine Deiodinase (xIYD) Inhibition Assay, Great Lakes Toxicology and Ecology Division (GLTED) Lab (AID 2284317; active = hit-call score of the fitted dose curve at least 0.9, where 1 is the maximum;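 also: cell-free human IYD enzyme made in baculovirus insect cells; iodide freed from monoiodotyrosine measured by cerium arsenite color change at 420 nm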). In outline:
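Deiodination of MIT by insect-cell-produced human IYD is measured after a 3 h incubation with test chemical. Free iodide passes through a Dowex column and accelerates Sandell-Kolthoff Ce4+ reduction, read at 420 nm; run in triplicate.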

Experiment [11] in a line: CCTE_Deisenroth_5AR_NBTE_donor: CCTE's 5alpha-reductase NanoBRET Target Engagement Assay […], Deisenroth Lab (AID 2284319). As to conditions: actives raise or lower the signal. The essentials:
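HEK293T cells were reverse transfected with an SRD5A2-NanoLuc vector for 20 h, exposed to test chemical (8 points, 10 nM - 29.9 uM) for 3 h, then testosterone tracer for 2 h more. Donor luminescence (460 nm) was read; bidirectional fit versus DMSO.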
(In general: BRET reads energy transfer from a luciferase to a nearby fluorophore.)

The nature of experiment [12]: CCTE_Deisenroth_5AR_NBTE_acceptor: CCTE's 5alpha-reductase NanoBRET Target Engagement Assay - Autofluorescence Screen, Deisenroth Lab (AID 2284321).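 Also: compound fluorescence in the acceptor channel under 460 nm excitation flags autofluorescence artifacts.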 As to conditions: actives raise or lower the signal. The essentials:
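Chemicals diluted to a nominal 100 uM in DMSO were scanned at 460 nm excitation. Samples were read in three independent runs (n=3). Gain or loss of acceptor signal was fitted relative to DMSO.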

A further experiment relates to SRD5A2 (gene 6716). The experiment can be described thus: CCTE_Deisenroth_5AR_NBTE_ratio: CCTE's 5alpha-reductase NanoBRET Target Engagement Assay - Ratio, Deisenroth Lab (AID 2284322). As to conditions: actives raise or lower the signal. The essentials: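 HEK293T cells transiently expressing an SRD5A2-NanoLuc fusion (20 h post-transfection) were exposed to test chemical (10 nM - 29.9 uM, 8 points) for 3 h, then testosterone tracer for a further 2 h. Acceptor/donor BRET ratio was fitted bidirectionally against DMSO baseline.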

In a further experiment the test system is SERPINA7 (gene 6906). Put plainly: CCTE_GLTED_hTBG: CCTE's human Thyroxine-binding Globulin (TBG) Inhibition Assay, Great Lakes Toxicology and Ecology Division (GLTED) Lab (AID 2284343; active = hit-call score of the fitted dose curve at least 0.9, where 1 is the maximum;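 also: active chemicals lower fluorescence versus DMSO baseline by displacing probe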). The essentials:
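Human thyroxine-binding globulin was exposed to each chemical for 2 hours, during which the ANSA probe could be displaced. Fluorescence was then measured at 380/475 nm, and loss of signal was analysed relative to DMSO.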

`O=C(O)C(F)(F)C(F)(F)C(F)(F)C(=O)O`: the outcome in [1] is “inactive”; in experiment [2], “inactive”; in experiment [3], “inactive”; in [4] it was “inactive”; with CD69, CD69 (gene 969), “inactive”; in experiment [5], “inactive”. The call in [6], in experiment [7], in experiment [8], in experiment [9] and in experiment [10] was inactive.

In the case of `OCC(F)(F)C(F)(F)C(F)(F)C(F)(F)C(F)(F)C(F)(F)CO`, the outcome in [1] was “inactive”; in experiment [3], “inactive”; in [4], “inactive”; in the experiment with CD69, CD69 (gene 969) it was “inactive”; in experiment [5] it was “inactive”; in [6], “inactive”. For the same compound, the call in experiment [7], in [8], in experiment [9] and in experiment [10] was inactive. Moreover, the AC50 (commonly the concentration giving half of the maximal activity seen) in experiment [2] was 3.34 µM (active) and 5.58 µM (active); in the experiment with TTR (gene 7276) it was 11.2 µM (active).

Take `FC(F)(F)C(F)(F)C(F)(F)C(F)(F)C(F)(F)C(F)(F)C(F)(F)CCI`: the outcome was “inactive” in experiment [1]; “inactive” in [2]; “inactive” in [3]; “inactive” in [4]; “inactive” with CD69, CD69 (gene 969); “inactive” in experiment [5]. Also, the call in experiment [6], in experiment [7], in [8], in [9] and in experiment [10] was inactive. Moreover, the AC50 in the experiment with TTR (gene 7276) was 22.5 µM (active).

As for `CCCCCCCCn1sc(Cl)c(Cl)c1=O`, the AC50 in the experiment with IYD (gene 389434) was 100 µM (active).

Turning to `CCCCCCCC/C=C\CCCCCCCC(=O)N(C)CC(=O)O`, the AC50 was 58.2 µM (active) in the experiment on IYD (gene 389434) and 5.56 µM (active) in the experiment on SERPINA7 (gene 6906). Moreover, the call (in experiment [11]; in [12]; with SRD5A2 (gene 6716)) was inactive.

As to `O=C1C=CC(=O)N1c1ccccc1`, the results for the AC50 (in experiment [11]; in experiment [12]; with SRD5A2 (gene 6716)) were 50 µM (active), 50 µM (active) and 22.3 µM (active), respectively.

Turning to `CCCCCCCCCc1ccc(OCCO)cc1`, the AC50 was 40.3 µM (active) in experiment [11], 19.1 µM (active) in [12], 88.8 µM (active) in the experiment with SRD5A2 (gene 6716) and 50 µM (active) with SERPINA7 (gene 6906).

Consider `OCC(F)(F)C(F)(F)C(F)(F)CO`, for which the outcome in experiment [1] was “inactive”; in experiment [2] it was “inactive”; in [3], “inactive”; in experiment [4], “inactive”; with CD69, CD69 (gene 969) it was “inactive”; in experiment [5], “inactive”. Also, the call in experiment [6], in experiment [7], in [8], in experiment [9] and in [10] was inactive.

With `CCN=c1cc2oc3cc(NCC)c(C)cc3c(-c3ccccc3C(=O)OCC)c-2cc1C`, the AC50 in [11] was 10 µM (active); in experiment [12] it was 0.603 µM (active); with SRD5A2 (gene 6716), 6.06 µM (active).

Regarding `NC(=O)C(F)(F)C(F)(F)C(F)(F)F`, the outcome in experiment [1] was “inactive”; in experiment [2] it was “inactive”; in experiment [3], “inactive”; in experiment [4], “inactive”; with CD69, CD69 (gene 969) it was “inactive”; in [5], “inactive”. The compound was classed as inactive in experiment [6], in experiment [7], in experiment [8], in [9] and in [10].

As to `C=CC(=O)OCCC(F)(F)C(F)(F)C(F)(F)C(F)(F)F`, the outcome is “inactive” in experiment [1]; “inactive” in experiment [2]; “inactive” in experiment [3]; “inactive” in experiment [4]; “inactive” in the experiment with CD69, CD69 (gene 969); “inactive” with TTR (gene 7276). Also, the result in experiment [5], in experiment [6], in [7], in experiment [8], in experiment [9] and in experiment [10] was inactive.

For `O=S(=O)(OCC(F)(F)F)C(F)(F)C(F)(F)C(F)(F)C(F)(F)F`, the result in experiment [1], in [2], in experiment [3], in [4], in experiment [5] and in experiment [6] was inactive. Besides, the call in experiment [7], in experiment [8], in experiment [9] and in experiment [10] was inactive. The AC50 in the experiment with CD69, CD69 (gene 969) was 30 µM (active) and 890 nM (active); in the experiment with TTR (gene 7276) it was 1.4 µM (active).

As to `COC(F)(C(F)F)C(F)(F)F` (stereo not drawn), the outcome in experiment [1] is “inactive”; in experiment [2], “inactive”; in experiment [3], “inactive”; in experiment [4] it was “inactive”; in the experiment with CD69, CD69 (gene 969), “inactive”; in [5], “inactive”. Further, the result in [6], in experiment [7], in experiment [8], in experiment [9] and in experiment [10] was inactive.
